Measured potencies and affinities stand elsewhere.

These results are taken from PubChem BioAssay AID485284 (NMMLSC, 2010).

This assay is described as follows: loss of vesicle association with mouse CD8+ T cells – mouse 2C CD8+ T cells, flow cytometry, dose response (AID 485284).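 Also: drosophila derived vesicles carrying Ld MHC with QL9 peptide plus B7-1 and ICAM-1; vesicle binding seen as anti-B7-1 PE fluorescence on CD8 gated cells.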 The conditions noted are these: 2C mouse CD8+ T cell-exosome binding; at 45 µM (top of the series).
With `O=C1CCCc2sccc2N1`, the binding remaining, % of control amounted to 106%.

As for `O=C(Cc1c(Cl)cccc1Cl)Nc1cccc(S(=O)(=O)N2CCOCC2)c1`, the binding remaining, % of control is 112%. On to `O=C(NCCc1nc2ccc(Cl)cc2[nH]1)C1CCC(=O)N(Cc2cccc(F)c2)C1` (centres undefined), for which the binding remaining, % of control was 110%.

As for `CCCCn1c(N)c(N(CCOC)C(=O)C2CC(=O)N(c3ccc(CC)cc3)C2)c(=O)[nH]c1=O` (centres undefined), the binding remaining, % of control came out at 17.2%. On to `COc1ccc(Nc2ccccc2N)cc1`, for which the binding remaining, % of control is 182%. The result for `O=C(NC(=S)Nc1nc(-c2ccccc2)cs1)c1cccs1` reads 173%; that for `COc1ccc([C@H]2CC(=O)C=C(c3cc(F)ccc3OC)C2)cc1`, 109%; that for `CCCCOc1ccc(C(=O)NCC(=O)N2CCN(C(=O)c3ccco3)CC2)cc1`, 23.6%. On to `COc1ccc(CN2C(=O)C(C)Nc3ncnc(N4CCN(c5ccccn5)CC4)c32)cc1` (centres undefined), for which the binding remaining, % of control was 22%. The figure for `CC1CCN(S(=O)(=O)Cc2ccccc2Cl)CC1` is 118%; for `CN(C)S(=O)(=O)N1CCN(S(=O)(=O)N(C)C)CC1` it is 55.7%; for `COc1ccc(C(O)c2coc3ccc(O)c(CN(C)C)c23)cc1` (centres undefined) it is 113%. Take `CC(C)(C)NC(=O)COc1ccc(CNCc2ccccn2)cc1`: the binding remaining, % of control turned out to be 120%. Consider `Cc1ccc(NC(=O)CN2C(=O)N/C(=C/c3ccc(C)s3)C2=O)cc1`, for which the binding remaining, % of control was determined as 46%. As for `Cc1ccc(C(C)C)c(OCC(=O)N2CCN(c3ncccn3)CC2)c1`, the binding remaining, % of control was determined as 17.4%.

For `O=C(NCC1CCCCC1)c1ccc(Cl)c(S(=O)(=O)N2CCOCC2)c1`, the binding remaining, % of control was 111%. The figure for `CCOC(=O)C1CCCN(c2cc(=O)n(-c3ccccc3Cl)c(=O)[nH]2)C1` (centres undefined) is 87.9%. For the compound `CC(=O)c1cccc(NC(=O)c2ccncc2)c1`, the binding remaining, % of control worked out at 35.3%. As for `CCOc1ccc(S(=O)(=O)N2CCC(C(=O)Nc3cc(S(C)(=O)=O)ccc3Cl)CC2)cc1`, the binding remaining, % of control turned out to be 106%.

Turning to `Cc1ccc2c(Cl)cc(Cl)c(OCC(=O)OCC(=O)Nc3ccc(C#N)cc3)c2n1`, the binding remaining, % of control was 141%. Turning to `Cn1c(CNC(=O)CNC(=O)c2ccc(F)cc2)cc(=O)n(C)c1=O`, the binding remaining, % of control was 99.6%.

Take `O=C(/C=C/c1ccc(Br)cc1)c1ccc(NC(=O)c2ccco2)cc1`: the binding remaining, % of control turned out to be 98.2%. Take `COc1ccccc1N1CCN(C(=O)C2CCCN(S(=O)(=O)c3ccc(C)cc3)C2)CC1` (centres undefined): the binding remaining, % of control is 132%. `COc1ccc(N2C(=O)CC(Sc3ncn[nH]3)C2=O)c(OC)c1` (centres undefined): the binding remaining, % of control worked out at 135%.

Take `CC(C)[C@H]1C(=O)Nc2ccccc2N1C(=O)N[C@@H](Cc1ccccc1)C(=O)N[C@@H](Cc1ccccc1)C(=O)O`: the binding remaining, % of control was 168%.

Turning to `COc1ccc2c(c1)-c1c(sn(-c3ccc(OC)c(OC)c3)c1=S)C(C)(C)N2`, the binding remaining, % of control was 116%. For `COc1ccccc1CNC(=O)c1ccc(N(C)S(=O)(=O)c2ccc(C)cc2)cc1`, the binding remaining, % of control was 156%. As to `CN(C)S(=O)(=O)c1ccc(C(=O)NCCc2ccco2)cc1`, the binding remaining, % of control was 128%. In the case of `O=C(NCc1cccnc1)C(=O)NCC(c1ccco1)N1CCN(c2ccccc2)CC1` (centres undefined), the binding remaining, % of control was 110%. On to `CCN(CC)C(=O)N1CCN(S(=O)(=O)c2ccc(C)cc2)CC1`, for which the binding remaining, % of control was 112%. With `Cc1c(C(=O)NCCSCc2c(F)cccc2Cl)cnn1-c1ccc(Cl)cc1`, the binding remaining, % of control was determined as 144%. The figure for `Cc1ccccc1C(=O)N1CCC(C(=O)Nc2ccc(C)c(S(=O)(=O)N3CCCCC3)c2)CC1` is 134%. Consider `Cc1cc(N2CCN(C)CC2)nc2ccc(NC(=S)N3CCC4(CC3)OCCO4)cc12`, for which the binding remaining, % of control came to 147%. As to `Cc1c(C)c2c(OCC(=O)NCC(O)c3ccccc3)cc3c(c2oc1=O)CCC(C)(C)O3` (centres undefined), the binding remaining, % of control was 72.4%.
